Screening data from PubChem BioAssay.
Most compounds without a hit are left out; they make up all but 3.8% or so of the library.
ELG1 repair inh: inhibitors of ELG1-dependent DNA repair in HEK293T cells; HEK293T ELG1-luciferase reporter, luminescence, 16 h; DNA damage induced by 5-fluorouridine; 2.3% of 330,000 active; Potency, µM (top dose mostly 46.1 µM), for the others: top-dose activity change, negative = inhibition, hits mostly inhibitors; note: % is set by controls: 0 for no effect and ±100 for the full control effect; nearly all actives have a fitted effect of over 55% in size
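DMSO vehicle served as the neutral condition. Each well held 2,000 cells given 5-fluorouridine plus compound; after 16 hr at 37 °C/5% CO2, ONE-Glo was added and luciferase measured 30 min later.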
Nrf2 ARE act: activators of Nrf2 (ARE) signaling; AID 624171; 0.31% of 410,000 active; AREc32 ARE-luciferase reporter (MCF7-derived line), luminescence, 24 h; Potency, µM (highest dose often 46.1 µM), for inactives: at the top dose activation, usual class: activators; note: % of control where 0% means no effect; nearly all actives have a fitted effect of over 65% in size
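Luciferase luminescence (Steady-Glo, 30 min at room temperature) served as the read-out of ARE activation in AREc32 cells treated with compounds for 24 hr at 37 deg C.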
Nrf2 block: blocks Nrf2 signaling; A549 ARE-Fluc reporter, luciferase luminescence, 18-24 h; Potency, µM (doses to about 46 µM), inactives show at the top dose activity change, negative = inhibition, most hits filed as inhibitors; 2.1% of 360,000 active; AID 504444; note: % is set by controls: 0 for no effect and ±100 for the full control effect; nearly all actives have a fitted effect of over 60% in size
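A549 ARE_Fluc cells, 5000/well, 5% FBS OPTI-MEM; compounds in dose-response, 18-24 h at 37 °C/5% CO2; CellTiter-Fluor viability read (Ex 405/Em 525), then BugLite luciferase luminescence = Nrf2 activity.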
A549 viability: counter-screen for Nrf2 inhibitors: cytotoxicity in A549 cells | A549 ARE-Fluc cells, CellTiter-Fluor viability, 18-24 h | Potency, µM (series often up to 46 µM), for the others: at the top dose activity change, negative = cytotoxicity, usual class: inhibitors | 0.16% of 390,000 active; note: % is set by controls: 0 for no effect and ±100 for the full control effect
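A549 ARE-Fluc cells in 5% FBS OPTI-MEM, 5000 cells/well, rested 2 h then exposed to compounds in concentration-response for 18-24 h at 37 °C. Viability by CellTiter-Fluor fluorescence (Ex 405/Em 525) after 30 min; luciferase luminescence (BugLite, 15 min, RT) read afterwards.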
mIDH1 inhibitor: blocks human mutant IDH1 R132H enzyme | O75874 | IDH1-R132H enzyme, NADPH consumption, diaphorase/resazurin fluorescence | Potency, µM (highest dose often 76.6 µM), inactives show top-dose activity change, negative = inhibition, most hits filed as inhibitors | 0.093% of 390,000 active | AID 602179; note: % is set by controls: 0 for no effect and ±100 for the full control effect; nearly all actives have a fitted effect of over 65% in size
Target sequence (O75874 whole entry R132H, stated change not applied): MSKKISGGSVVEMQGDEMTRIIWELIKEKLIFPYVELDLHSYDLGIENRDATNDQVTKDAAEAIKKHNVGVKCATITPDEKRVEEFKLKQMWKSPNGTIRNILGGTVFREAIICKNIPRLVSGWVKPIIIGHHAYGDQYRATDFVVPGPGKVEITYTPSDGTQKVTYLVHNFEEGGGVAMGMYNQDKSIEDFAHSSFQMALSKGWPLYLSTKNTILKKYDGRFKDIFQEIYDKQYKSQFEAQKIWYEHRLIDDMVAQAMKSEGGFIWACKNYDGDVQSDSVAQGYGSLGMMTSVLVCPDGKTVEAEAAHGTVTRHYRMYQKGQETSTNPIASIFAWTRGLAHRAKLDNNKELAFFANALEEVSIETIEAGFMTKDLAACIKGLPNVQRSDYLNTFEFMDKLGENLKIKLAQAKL
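IDH1-R132H (0.5 ug/mL) preincubated 30 min with compound, then NADPH (0.016 mM) and alpha-KG (2 mM) added; 80 min at RT, pH 7.5. Remaining NADPH coupled via diaphorase/resazurin to fluorescence (540/590 nm); concentration-response curves normalized to no-enzyme control.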
The depositor's hits bear a star; ? = inconclusive; . = not tested or not shown. Calls come from the whole dose curve; as a rule, active = well fitted curve in the direction sought with a large enough effect; inconclusive = small, poorly fitted or top-dose-only effect, or another doubt; inactive = no such curve, though single readings can be large; an effect the other way counts as inactive or inconclusive. Potency is the fitted concentration of half-maximal effect.

SMILES | ELG1 repair inh | Nrf2 ARE act | Nrf2 block | A549 viability | mIDH1 inhibitor
O=C(CCCc1nc(-c2ccc(Cl)cc2)no1)NCC1CCCO1 (stereo unspecified) | -19% | 0% | 13µM* | -5% | 1%
O=C(C(=O)N1CCOCC1)c1cn(Cc2c(F)cccc2Cl)c2ccccc12 | 27% | 0% | 10% | 7% | -1%
CCn1cc2nc(SCc3c(F)cccc3Cl)n(CCc3ccccc3)c(=O)c2n1 | . | -1% | ? | -24% | -7%
Cc1ccccc1C(=O)Oc1cccc(Nc2ncnc3ccccc23)c1 | . | 0% | ? | -21% | 2%
O=C(c1ccccc1F)N1CCN(Cc2nc3sc4c(c3c(=O)[nH]2)CCCC4)CC1 | 16µM* | 0% | ? | -6% | 1%
Cc1cccc(N(CC(=O)NCCSc2ccc(Cl)cc2)S(=O)(=O)c2ccccc2)c1C | . | 0% | ? | -11% | -3%
O=C(c1cc(-c2cccc(Cl)c2)on1)N1CCOCC1 | ? | 4% | ? | 5% | 3%
COc1ccc(Nc2c(-c3cc(Br)ccc3O)nc3ncccn23)cc1OC | . | 11% | ? | -18% | -6%
CCOC(=O)CCCc1cc[c]([Sb](=[O])([OH])[OH])cc1 | . | . | 0% | -2% | .
CN(Cc1ccccc1)C(=O)CN1CCCC1=O | -1% | 0% | -7% | 3% | -1%
CCCCC(=O)N/N=C/c1c(O)n(CC)c(=S)[nH]c1=O | 12% | 0% | -7% | -3% | 5%
COC(=O)C1=C(c2ccccc2OCc2ccccc2)C[C@@H]2CC[C@H]1N2C(=O)NCc1ccc(C(C)(C)C)cc1 | -23% | -1% | 21µM* | -12% | -7%
CN1CCN(c2ccc([N+](=O)[O-])c(N/N=C3\CN4CCC3CC4)c2)CC1 | -2% | 0% | 0% | 21µM* | -1%
CN(Cc1ccccc1)C(=O)c1ccc(NC(=O)C2CCN(C(=O)OC(C)(C)C)CC2)cc1 | 10µM* | 3% | 16µM* | -5% | -2%
COc1ccc(-c2cc(-c3ccccc3)[n+](C)c(-c3ccccc3)c2)cc1 | ? | 6% | ? | ? | 2%
CSC1=NC(C)(C)CC2(C)Nc3ccccc3N12 (stereo unspecified) | ? | 2% | 8% | -6% | 1%
CCN(CC)C(=O)c1ccc(NC(=O)c2cccc(C(F)(F)F)c2)cc1 | -4% | 1% | -19% | 0% | -9%
CCOc1ccc(-c2cc(C)[n+](CCN3CCOCC3)c(-c3ccc(OCC)cc3)c2)cc1 | 16µM* | 0% | -20% | -2% | 6%
O=[N+]([O-])c1ccc(N(CCO)CCO)c2c1no[n+]2[O-] | . | -6% | . | . | 11%
Cc1cc2c(cc(C(=O)N3CCC(C(=O)NC4CCCC4)CC3)n2Cc2c(F)cccc2Cl)o1 | 23µM* | 1% | 16µM* | -22% | 2%
Cc1ccc(NCc2cccn2-c2nnc(N3CCC(C(=O)NCc4ccc(OC(C)C)cc4)CC3)s2)cc1 | . | 0% | 26µM* | -15% | .
CCCCN1CCS(=O)(=O)N(Cc2ccccc2Br)CC(C(=O)OC)C1 (stereo unspecified) | ? | ? | 12% | -3% | 11%
CC(C)NS(=O)(=O)c1ccc(OCC(=O)N2CCN(Cc3ccc4c(c3)OCO4)CC2)c(Cl)c1 | 12µM* | 2% | ? | -16% | 5%
COC(=O)C1=C(c2ccc(F)cc2OCc2ccccc2)C[C@@H]2CC[C@H]1N2C(=O)NC1Cc2ccccc2C1 | -10% | -1% | 16µM* | -17% | -6%
COc1ccc(NS(=O)(=O)c2ccc3c(c2)oc(=O)n3C)cc1Cl | -5% | 2% | 15µM* | 0% | 4%
SMILES | ELG1 repair inh | Nrf2 ARE act | Nrf2 block | A549 viability | mIDH1 inhibitor
O=C(C1CCN(S(=O)(=O)c2ccc(Br)s2)CC1)N1CCN(c2ccc(F)cc2)CC1 | . | -1% | ? | -7% | -2%
C=CCn1c(O)c(C(C)=NCCC(c2ccccc2)c2ccccc2)c(=O)[nH]c1=O | 7.3µM* | -1% | -17% | 1% | 0%
O=C(Nc1ccccc1)c1cccn(Cc2ccccc2)c1=O | 0% | 3% | ? | 1% | 8%
C=C1C(=O)OC2CC(C)C3C=CC(=O)C3(C)C(O)C12 (stereo unspecified) | . | -3% | 5.8µM* | 10µM* | 6%
CC(N)C(=O)NC1C2C(=C(O)CC(O)C2O)C(=O)OC1(C)C(Cl)Cl (stereo unspecified) | . | -2% | 1.6µM* | 2.1µM* | -1%
CNC(=O)Oc1cccc(-c2cn3cc(Cl)ccc3n2)c1 | ? | ? | ? | 1% | 29%
COc1ccc(-[n+]2c(-c3ccccc3)cc(-c3ccc(C)cc3)cc2-c2ccccc2)cc1 | 3.7µM* | 0% | 21µM* | ? | -2%
COC(=O)C1CN(C#N)N(c2ccc(Cl)cc2)C12c1ccccc1-c1ccccc12 (stereo unspecified) | 5.8µM* | -3% | 18µM* | ? | -11%
O=S(=O)(c1ccc(Cl)cc1)N1CCC(n2cnc3cc(C(F)(F)F)ccc32)CC1 | . | 3% | ? | -11% | -5%
CCCc1cc(N2CCN(c3cccc(C)c3C)CC2)n2cnnc2n1 | . | 1% | ? | -1% | 5%
C[C@]12CCC(OC(=O)CCC(=O)O)CC1=CCC1C2CC[C@]2(C)C(=O)CCC12 (stereo partly specified) | 3% | 0% | -18% | 6% | -7%
Cc1ccc(S(=O)(=O)N(CC(=O)NCCSc2ccc(Cl)cc2)c2ccccc2C)cc1 | . | 0% | ? | -7% | 13%
COc1ccc(N2CCN(CCCNC(=O)c3cnn(-c4ccc(F)cc4)c3-n3cccc3)CC2)cc1 | . | 4% | ? | 1% | -6%
CCOc1ccc(NCc2cccn2-c2nnc(N3CCC(C(=O)NCC(C)c4ccccc4)CC3)s2)cc1 (stereo unspecified) | . | 1% | 15µM* | 1% | .
CCOP(=O)(OCC)c1nc(-c2ccc(F)cc2)oc1NCc1ccccc1 | ? | 3% | -7% | 15% | 8%
Cc1ccc(S(=O)(=O)N(C)CCCC(=O)N2CCN(c3ccccn3)CC2)cc1 | 18µM* | 3% | ? | -1% | 2%
COc1ccc(NC(=O)CN2C(=O)CN=C(c3ccccc3)c3ccccc32)c(OC)c1 | . | 1% | . | 6% | -2%
CCn1cc2nc(SCc3cccc(C(F)(F)F)c3)n(Cc3ccc(OC)cc3)c(=O)c2n1 | . | 4% | 23µM* | -20% | 13%
CCCCCCC(=O)N/N=C/c1c(O)n(CCCC)c(=S)[nH]c1=O | ? | 0% | 21µM* | -16% | 2%
Cc1ccccc1-[n+]1c(-c2ccccc2)cc(-c2ccccc2)cc1-c1ccccc1 | ? | -1% | 12µM* | ? | -5%
COCCO[C@H]1CC[C@@]2(C)C(=CCC3C2CC[C@@]2(C)C3CC[C@]2(C)O)C1 (stereo partly specified) | 18µM* | 0% | -24% | 4% | 2%
